Assay results published in PubChem BioAssay (NCATS).
Several values for one entry are separate records, joined by “and”; a condition that tells them apart may be missing. Equal entries are not always repeated. Results filed as inconclusive are left out. Activity calls are given as the source filed them. Unless noted, calls come from the whole dose curve; as a rule, active = well fitted curve in the direction sought with a large enough effect; inconclusive = small, poorly fitted or top-dose-only effect, or another doubt; inactive = no such curve, though single readings can be large; an effect the other way counts as inactive or inconclusive. Where a SMILES comes first, the peptide text is derived from it. The star is where a group is joined. Cbz = O=C(OCc1ccccc1)*

Assays:
[1] = biological target: Cellular tumor antigen p53 (Homo sapiens) (UniProt P04637); assay: Primary qHTS for small molecule compounds that upregulate eGFP-tagged delta133p53alpha (in N-terminal) cells. (AID 2060322); conditions: NCI-H358 eGFP-delta133p53alpha fluorescence, 24 h; activation: stronger effect = higher value;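 note: 0% = DMSO vehicle and 100% = reference activator; nearly all actives have a fitted effect of over 75% in size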
Sequence of Cellular tumor antigen p53 (Homo sapiens) (P04637 whole entry, looked up): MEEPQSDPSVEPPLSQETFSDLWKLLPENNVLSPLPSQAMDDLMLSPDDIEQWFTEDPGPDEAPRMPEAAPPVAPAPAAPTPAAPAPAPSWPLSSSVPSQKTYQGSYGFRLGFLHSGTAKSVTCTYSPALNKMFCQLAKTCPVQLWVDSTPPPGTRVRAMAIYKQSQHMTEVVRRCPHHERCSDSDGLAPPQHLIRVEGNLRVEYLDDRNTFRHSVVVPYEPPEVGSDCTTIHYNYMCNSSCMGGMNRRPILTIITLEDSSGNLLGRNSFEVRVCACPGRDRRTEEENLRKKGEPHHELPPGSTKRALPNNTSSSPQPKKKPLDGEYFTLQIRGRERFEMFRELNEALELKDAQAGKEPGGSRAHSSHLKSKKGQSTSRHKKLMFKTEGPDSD
Outline: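 NCI-H358 cells pre-induced 24 h with 10 ng/ml doxycycline to express N-terminal eGFP-delta133p53alpha, then dosed 24 h at 37C without doxycycline; fixed, Hoechst-stained, GFP intensity by laser scanning cytometry, normalized to DMSO (0%) and 57.5 uM 5-azacytidine (100%).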

[2] = biological target: Cellular tumor antigen p53 (Homo sapiens) (UniProt P04637); assay: Primary qHTS for small molecule compounds that upregulate eGFP-tagged delta133p53alpha (in C-terminal) cells. (AID 2060324); conditions: NCI-H358 delta133p53alpha-eGFP (C-terminal tag), GFP fluorescence imaging, 24 h; series mostly up to 57.5 µM;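 note: 0% = DMSO wells and 100% = 57.5 µM 5-azacytidine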
Outline: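 In this qHTS, GFP-tagged delta133p53alpha levels are measured in fixed NCI-H358 cells after 24 h compound exposure at 37 °C. The cells are pre-induced with 100 ng/ml doxycycline, and signal is normalized to DMSO-treated wells as 0%.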

[3] = biological target: Aldehyde dehydrogenase, mitochondrial (Homo sapiens) (UniProt P05091); assay: qHTS for Inhibitors of the Aldehyde Dehydrogenase Family (ALDH2) Validation screens (AID 2061302; active = well fitted inhibition curve with a large enough effect; title and protocol of this record describe different tests;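 note: plate controls were DMSO vehicle for no effect and maximal DPI positive control response for full effect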); conditions: ALDH inhibition qHTS; series mostly up to 42.6 µM
[4] = biological target: Retinaldehyde dehydrogenase 3 (Homo sapiens) (UniProt P47895); assay: qHTS for Inhibitors of the Aldehyde Dehydrogenase Family (ALDH1A3) Validation screen (AID 2061312); conditions: ALDH1A3 enzyme inhibition qHTS validation, fluorescence; series mostly up to 84.7 µM; note: % is set by controls: 0 for no effect and ±100 for the full control effect; nearly all actives have a fitted effect of over 45% in size

NCCCC(=O)O
inactive: activation [1] -3.84% | Potency [2] | Potency [3] | Potency [4]

CC1CCN(CC[C@H]2CCCN2S(=O)(=O)c2cccc(O)c2)CC1
inactive: activation [1] -4.01% | Potency [2] | Potency [3] | Potency [4]

CC(C)(C)NCC(O)c1cc(O)cc(O)c1 (stereo not given)
inactive: activation [1] 2.51% and 8.65% | Potency [2] | Potency [3] | Potency [4]

CN1C2CCCC1CC(NC(=O)c1nn(C)c3ccccc13)C2 (stereo not given)
inactive: activation [1] -4.74% | Potency [2] | Potency [3] | Potency [4]

OC[C@H]1NC[C@@H](O)[C@@H]1O
inactive: activation [1] 4.88% | Potency [2] | Potency [3] | Potency [4]

NCC1OC(O[C@H]2[C@H](O)[C@@H](OC3C(O)C(N)CC(N)C3OC3OC(CO)C(O)C(O)C3N)O[C@@H]2CO)C(N)C(O)C1O (stereo not given in full)
inactive: activation [1] 6.76% | Potency [2] | Potency [3] | Potency [4]

CC(=O)N[C@@H](Cc1c[nH]c2ccccc12)C(=O)OCc1cc(C(F)(F)F)cc(C(F)(F)F)c1
inactive: activation [1] -29.2% | Potency [2] | Potency [3] | Potency [4]

NC(N)=N/N=C/c1c(Cl)cccc1Cl
inactive: activation [1] 35% | Potency [2] | Potency [3] | Potency [4]

CN(C)CCC(c1ccc(Cl)cc1)c1ccccn1 (stereo not given)
inactive: activation [1] -24.5% | Potency [2] | Potency [3] | Potency [4]

N=C(N)c1ccccc1
inactive: activation [1] -12.8% | Potency [2] | Potency [3] | Potency [4]

CCCCCCC/C=C\CCCCCCCCC(=O)O
inactive: activation [1] -38.4% | Potency [2] | Potency [3] | Potency [4]

CC(C)(C=O)Cc1cc(C(C)(C)C)c(O)c(C(C)(C)C)c1
inactive: activation [1] -15.2% | Potency [2] | Potency [3] | Potency [4]

Nn1nnc2ccccc21
inactive: activation [1] 15.1% | Potency [2] | Potency [3] | Potency [4]

COC(=O)C1=C(C)NC(C)=C([N+](=O)[O-])C1c1ccccc1C(F)(F)F (stereo not given)
inactive: activation [1] -39.9% | Potency [2] | Potency [3] | Potency [4]

O=C(O)CP(=O)(O)O
inactive: activation [1] -13% and 17.7% | Potency [2] | Potency [3] | Potency [4]

O=C(CCNNC(=O)c1ccncc1)NCc1ccccc1
inactive: activation [1] -11.9% and -31.2% | Potency [2] | Potency [3] | Potency [4]

NC(=O)C(=O)O
inactive: activation [1] -8.72% | Potency [2] | Potency [3] | Potency [4]

CC(C)[C@H](NC(=O)OCc1ccccc1)C(=O)N[C@H](C=O)Cc1ccccc1 (Cbz-Val-Phe-aldehyde)
inactive: activation [1] -5.34% | Potency [2] | Potency [3] | Potency [4]

CSc1ccc(C(=O)c2[nH]c(=O)[nH]c2C)cc1
inactive: activation [1] -17.5% and -26.2% | Potency [2] | Potency [3] | Potency [4]

COc1ccc2c(c1)c(CC(=O)O)c(C)n2C(=O)c1ccccc1
inactive: activation [1] -16.8% | Potency [2] | Potency [3] | Potency [4]

NCCCCN=C(N)N
inactive: activation [1] -3.8% | Potency [2] | Potency [3] | Potency [4]

O=C(c1ccc2c(c1)OCCO2)N1CCCCC1
inactive: activation [1] 8.27% | Potency [2] | Potency [3] | Potency [4]

CN1CCCC1CCOC(C)(c1ccccc1)c1ccc(Cl)cc1 (stereo not given)
inactive: activation [1] -26.8% | Potency [2] | Potency [3] | Potency [4]

CC(C)NCC(O)COc1ccc(CC(N)=O)cc1 (stereo not given)
inactive: activation [1] -17.7% | Potency [2] | Potency [3] | Potency [4]

N[C@@H](CC(=O)O)C(=O)O
inactive: activation [1] -3.52% | Potency [2] | Potency [3] | Potency [4]

CCCCNc1ccc(C(=O)OCCN(C)C)cc1
inactive: activation [1] -9.6% and 10.7% | Potency [2] | Potency [3] | Potency [4]

CC(C)(C)NCC(O)COc1cccc2[nH]c(=O)[nH]c12 (stereo not given)
inactive: activation [1] -2.8% | Potency [2] | Potency [3] | Potency [4]

NC[C@H]1O[C@@H](n2cnc3c(N)ncnc32)[C@H](O)[C@@H]1O
inactive: activation [1] 4.39% | Potency [2] | Potency [3] | Potency [4]

CCCCC[C@H](CC(=O)NO)C(=O)N[C@H](C(=O)N1CCC[C@H]1CO)C(C)C
inactive: activation [1] -6.85% | Potency [2] | Potency [3] | Potency [4]

O=P(O)(O)C(Cl)(Cl)P(=O)(O)O
inactive: activation [1] -11.2% | Potency [2] | Potency [3] | Potency [4]

Nc1cc(=O)[nH]c(N)n1
inactive: activation [1] -34.3% and -22.6% | Potency [2] | Potency [3] | Potency [4]

CC(C)[N+](C)(CCOC(=O)C1c2ccccc2Oc2ccccc21)C(C)C
inactive: activation [1] 18.6% and -22.6% | Potency [2] | Potency [3] | Potency [4]

CN1CC(=O)N/C1=N/C(=O)Nc1cccc(Cl)c1
inactive: activation [1] 5.86% | Potency [2] | Potency [3] | Potency [4]

NC(=O)c1cn(Cc2c(F)cccc2F)nn1
inactive: activation [1] -12.6% and -6.02% | Potency [2] | Potency [3] | Potency [4]

CCN(CC)CCCCCCCCOC(=O)c1cc(OC)c(OC)c(OC)c1
inactive: activation [1] -40.3% | Potency [2] | Potency [3] | Potency [4]

CN(C)CC[C@@H](c1ccc(Cl)cc1)c1ccccn1
inactive: activation [1] -9.6% and -8.57% | Potency [2] | Potency [3] | Potency [4]

C[C@@H](O)[C@H]1C(=O)N2C(C(=O)O)=C(SCCN=CN)C[C@H]12
inactive: activation [1] -25.9% and 4.11% | Potency [2] | Potency [3] | Potency [4]

O=C(CCCN1CCC(O)(c2ccc(Cl)cc2)CC1)c1ccc(F)cc1
inactive: activation [1] 37.6% and -8.4% | Potency [2] | Potency [3] | Potency [4]

O=c1[nH]c(=O)n([C@H]2C[C@H](O)[C@@H](CO)O2)cc1Br
inactive: activation [1] -16.4% and -22.3% | Potency [2] | Potency [3] | Potency [4]

NOCC(=O)O
inactive: activation [1] -16.6% | Potency [2] | Potency [3] | Potency [4]

C[C@H](Cc1ccccc1)Nc1ncnc2c1ncn2[C@@H]1O[C@H](CO)[C@@H](O)[C@H]1O
inactive: activation [1] -29.5% | Potency [2] | Potency [3] | Potency [4]

CC(=O)O[C@H]1Cc2ccccc2N(C(N)=O)c2ccccc21
inactive: activation [1] 5.86% | Potency [2] | Potency [3] | Potency [4]

NCCCS(=O)(=O)O
inactive: activation [1] 14.5% | Potency [2] | Potency [3] | Potency [4]

CN1[C@@H](CC(=O)c2ccccc2)CCC[C@H]1C[C@H](O)c1ccccc1
inactive: activation [1] 1.49% | Potency [2] | Potency [3] | Potency [4]

CC(CN(C)C)CN1c2ccccc2CCc2ccccc21 (stereo not given)
inactive: activation [1] -10% and -21.6% | Potency [2] | Potency [3] | Potency [4]

CC(N)C(=O)OC(C)(C)Cc1ccc(Cl)cc1 (stereo not given)
inactive: activation [1] 19.8% and -28.1% | Potency [2] | Potency [3] | Potency [4]

Fc1ccc(CN(C2=NCCN2)c2c(Cl)cccc2Cl)cc1
inactive: activation [1] -28.1% | Potency [2] | Potency [3] | Potency [4]

OC[C@H]1O[C@@H](n2cnc3c(NC4CCCCC4)ncnc32)[C@H](O)[C@@H]1O
inactive: activation [1] 5.46% | Potency [2] | Potency [3] | Potency [4]

COc1cc([C@@H]2c3cc4c(cc3[C@H](O)C3COC(=O)[C@@H]32)OCO4)cc(OC)c1OC (stereo not given in full)
inactive: activation [1] -47.3% | Potency [2] | Potency [3] | Potency [4]

N[C@H](C(=O)O)[C@H](Cc1ccccc1)C(=O)O
inactive: activation [1] 1.24% | Potency [2] | Potency [3] | Potency [4]

N#CC(C#N)=C(N)/C(C#N)=C/c1ccc(O)cc1
inactive: activation [1] -15.2% | Potency [2] | Potency [3] | Potency [4]

CCCCCCCCc1ccc(-c2ccc(C(=O)O)cc2)cc1
inactive: activation [1] -87.3% | Potency [2] | Potency [3] | Potency [4]

CC1CC2C3CCC4=CC(=O)C=C[C@]4(C)[C@@]3(F)[C@@H](O)C[C@]2(C)[C@@]1(O)C(=O)CO (stereo not given in full)
inactive: activation [1] -4.86% and -24.4% | Potency [2] | Potency [3] | Potency [4]

O=C(CCSCc1ccco1)NNC(=O)N1Cc2ccccc2Oc2ccc(Cl)cc21
inactive: activation [1] 22% | Potency [2] | Potency [3] | Potency [4]

O=C(O)C1CCCNC1 (stereo not given)
inactive: activation [1] -25.6% | Potency [2] | Potency [3] | Potency [4]

CC(=O)N[C@@H](CS)C(=O)O
inactive: activation [1] 11.9% and -21.2% | Potency [2] | Potency [3] | Potency [4]

CNC(=O)[C@H]1O[C@@H](n2cnc3c(NCc4cccc(I)c4)ncnc32)[C@H](O)[C@@H]1O
inactive: activation [1] -36.7% | Potency [2] | Potency [3] | Potency [4]

COc1cccc(OC)c1OCCNCC1CSc2ccccc2O1 (stereo not given)
inactive: activation [1] 20.5% | Potency [2] | Potency [3] | Potency [4]

Nc1ccc(CCNc2ncnc3c2ncn3C2OC(CO)C(O)C2O)cc1 (stereo not given)
inactive: activation [1] -6.89% | Potency [2] | Potency [3] | Potency [4]

C(=C\c1ccccc1)/CN1CCN(C(c2ccccc2)c2ccccc2)CC1
inactive: activation [1] -1.67% and -21% | Potency [2] | Potency [3] | Potency [4]

O=[N+]([O-])c1cccc2c(Br)[nH]nc12
inactive: activation [1] -55.3% | Potency [2] | Potency [3] | Potency [4]

CC(C)(CO)Cc1cc(C(C)(C)C)c(O)c(C(C)(C)C)c1
inactive: activation [1] -20% | Potency [2] | Potency [3] | Potency [4]

Cc1ccccc1C(OCCN(C)C)c1ccccc1 (stereo not given)
inactive: activation [1] 0.562% and -27.9% | Potency [2] | Potency [3] | Potency [4]

CC[C@H]1OC(=O)[C@H](C)C(O[C@H]2C[C@@](C)(OC)[C@@H](O)[C@H](C)O2)[C@H](C)[C@@H](OC2O[C@H](C)C[C@H](N(C)C)[C@H]2O)[C@](C)(O)C[C@@H](C)CN(C)[C@H](C)[C@@H](O)[C@]1(C)O (stereo not given in full)
inactive: activation [1] -28.2% | Potency [2] | Potency [3] | Potency [4]

CC1CNCCN1S(=O)(=O)c1cccc2cnccc12 (stereo not given)
inactive: activation [1] -28.4% | Potency [2] | Potency [3] | Potency [4]
